Reference: PubChem BioAssay (Tox21)
Where “and” joins values, the source holds several entries; their conditions need not be identical. Identical values can stand only once. Results filed as inconclusive are left out. The source holds several records for some structures; these can differ, active in one and inactive in another. Calls of active or inactive are those of the source. Unless noted, calls come from the whole dose curve; as a rule, active = well fitted curve in the direction sought with a large enough effect in the repeat runs; inconclusive = weak or mixed curves; inactive = no such curve, though single readings can be large; an effect the other way counts as inactive or inconclusive.

Experiments:
[1] = qHTS assay to identify small molecule agonists of H2AX - cell viability counter screen (AID 1224847; calls by dose curve; note: nearly all actives have a fitted effect of over 30% in size; note: potency is the fitted concentration of half-maximal effect)
How it was run: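 CHO-K1 wt, 1000 cells/well, o/n 37C; cpds 15 conc, 3 h 37C, 0.76% DMSO; CellTiter-Glo, 30 min RT, luminescence.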

[2] = qHTS RealTime-Glo MT Cell Viability Assay in HepG2 cells - 24 hour (AID 1224867); note: nearly all actives have a fitted effect of over 50% in size; note: potency is the fitted concentration of half-maximal effect
How it was run: (§1)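 HepG2 suspension premixed with RealTime-Glo reagents is plated at 600 cells per well and left 5 h at 37 C/5% CO2. Compounds in DMSO then go in, and bioluminescence reflecting viable cell number is recorded over 40 h.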

[3] = A CellTox Green Cytotoxicity Assay to monitor cytotoxicity in HEK293 cells - 0 hour (AID 1224869); note: nearly all actives have a fitted effect of over 50% in size
How it was run: (§2)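 Read-out: fluorescence of a cell-impermeant cyanine dye staining DNA of dead cells, proportional to cytotoxicity. HEK293, 600 cells/well with reagent, compound (23 nL DMSO) added after 5 h; reads at 0, 8, 16, 24, 32, 40 h.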

[4] = A CellTox Green Cytotoxicity Assay to monitor cytotoxicity in HEK293 cells - 40 hour (AID 1224871); note: nearly all actives have a fitted effect of over 45% in size; note: potency is the fitted concentration of half-maximal effect
How it was run: as §2

[5] = qHTS RealTime-Glo MT Cell Viability Assay in HEK293 cells - 16 hour (AID 1224872); note: nearly all actives have a fitted effect of over 50% in size; note: potency is the fitted concentration of half-maximal effect
How it was run: (§3)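 Reads taken at 0, 8, 16, 24, 32 and 40 h from the same wells. HEK293 cells (600/well) carried RealTime-Glo reagents from seeding, with compound added after a 5 h settle at 37 C.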

[6] = qHTS RealTime-Glo MT Cell Viability Assay in HepG2 cells - 8 hour (AID 1224873); note: nearly all actives have a fitted effect of over 55% in size; note: potency is the fitted concentration of half-maximal effect
How it was run: (§4)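 HepG2 cells (600/well) mixed with RealTime-Glo MT reagent, settled 5 h at 37 C/5% CO2 before compound addition. Nonlytic NanoLuc luminescence from viable-cell prosubstrate reduction read repeatedly during 40 h treatment at 37 C.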

[7] = A CellTox Green Cytotoxicity Assay to monitor cytotoxicity in HEK293 cells - 24 hour (AID 1224875); note: nearly all actives have a fitted effect of over 45% in size; note: potency is the fitted concentration of half-maximal effect
How it was run: as §2

[8] = A CellTox Green Cytotoxicity Assay to monitor cytotoxicity in HepG2 cells - 16 hour (AID 1224876); note: nearly all actives have a fitted effect of over 45% in size; note: potency is the fitted concentration of half-maximal effect
How it was run: (§5)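 HepG2, 600 cells/well premixed w/ CellTox Green; 5 h settle, 37 C/5% CO2; pintool cpd add (DMSO); 37 C, 40 h; fluorescence read at 0, 8, 16, 24, 32, 40 h.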

[9] = qHTS RealTime-Glo MT Cell Viability Assay in HepG2 cells - 32 hour (AID 1224877); note: nearly all actives have a fitted effect of over 55% in size; note: potency is the fitted concentration of half-maximal effect
How it was run: as §1

[10] = A CellTox Green Cytotoxicity Assay to monitor cytotoxicity in HepG2 cells - 24 hour (AID 1224878); note: nearly all actives have a fitted effect of over 45% in size; note: potency is the fitted concentration of half-maximal effect
How it was run: as §5

[11] = A CellTox Green Cytotoxicity Assay to monitor cytotoxicity in HepG2 cells - 40 hour (AID 1224879); note: nearly all actives have a fitted effect of over 40% in size; note: potency is the fitted concentration of half-maximal effect
How it was run: as §5

[12] = qHTS RealTime-Glo MT Cell Viability Assay in HEK293 cells - 0 hour (AID 1224880)
How it was run: (§6)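 Luminescence readout at each listed time point; HEK293, 600 cells/well, RealTime-Glo MT reagent added with cells; compounds pinned (23 nL in DMSO) after 5 h at 37 C; continuous culture at 37 C.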

[13] = A CellTox Green Cytotoxicity Assay to monitor cytotoxicity in HEK293 cells - 32 hour (AID 1224881); note: nearly all actives have a fitted effect of over 40% in size; note: potency is the fitted concentration of half-maximal effect
How it was run: as §2

[14] = qHTS assay to identify small molecule agonists of the hypoxia (HIF-1) signaling pathway (AID 1224846; active = well fitted activation curve with a large enough effect in the signal ratio in the repeat runs, not every such curve was filed as active; the % refers to the signal ratio)
How it was run: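 Beta-lactamase FRET read-out (CCF4-AM substrate) from ME-180 cells carrying an HRE-driven bla reporter, after 17 hrs compound exposure at 37C/5% CO2. Cells were seeded at 2,000 per well in 0.5% dialyzed FBS medium and preincubated 5 hrs.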

[15] = qHTS RealTime-Glo MT Cell Viability Assay in HEK293 cells - 32 hour (AID 1224868); note: nearly all actives have a fitted effect of over 50% in size; note: potency is the fitted concentration of half-maximal effect
How it was run: as §3

[16] = qHTS RealTime-Glo MT Cell Viability Assay in HepG2 cells - 40 hour (AID 1224870); note: nearly all actives have a fitted effect of over 50% in size; note: potency is the fitted concentration of half-maximal effect
How it was run: as §4

[17] = qHTS RealTime-Glo MT Cell Viability Assay in HEK293 cells - 40 hour (AID 1224874); details: RealTime-Glo luminescence; max response: stronger effect = lower value; note: nearly all actives have a fitted effect of over 50% in size; note: potency is the fitted concentration of half-maximal effect
How it was run: as §6

[18] = qHTS assay to identify small molecule antagonists of the estrogen related receptor (ERR) signaling pathway from Tox21 library (AID 1224848); note: nearly all actives have a fitted effect of over 50% in size; note: potency is the fitted concentration of half-maximal effect
How it was run: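 Quantitative high-throughput format: ERR reporter cells (2,000/well) pre-incubated 6 h, treated 18 h at 37 C with compounds in DMSO alongside positive and negative controls, then read by ONE-Glo luminescence.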

[19] = qHTS assay to identify small molecule agonists of the estrogen related receptor (ERR) signaling pathway from Tox21 library (AID 1224849; calls by dose curve; note: nearly all actives have a fitted effect of over 15% in size); details: ERR reporter cell line, ONE-Glo luciferase, 18 h
How it was run: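 Luminescence readout (ONE-Glo, 30 min RT) after 18 h compound exposure at 37 C of NTP-supplied ERR reporter cells; cells were plated 6 h before compound addition by pin tool.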
% is set by controls: 0 for no effect and ±100 for the full control effect.

CC(C)(c1ccccc1)c1ccc(O)cc1
inactive and 49 µM (active): Potency [6]
active: Potency [1] 112 µM and 101 µM | Potency [4] 24.3 µM and 27.5 µM | Potency [5] 48.6 µM and 30.9 µM | Potency [7] 21.7 µM and 43.6 µM | Potency [8] 24.5 µM | Potency [10] 48.6 µM and 21.9 µM | Potency [11] 48.6 µM and 24.5 µM | Potency [13] 27.3 µM and 24.5 µM
inactive: Potency [2] | Potency [3] | Potency [9] | Potency [12]

CC(C)(O)C#N
inactive: outcome [14] | Potency [1] | Potency [2] | Potency [15] | Potency [3] | Potency [16] | Potency [4] | Potency [5] | Potency [6] | Potency [7] | Potency [8] | Potency [9] | Potency [10] | Potency [11] | Potency [12] | Potency [13]

CCCCCCCC[N+](C)(CCCCCCCC)CCCCCCCC
active: Potency [1] 44.9 µM and 567 nM and 35.7 µM | Potency [2] 10.9 µM and 21.9 µM and 9.77 µM | Potency [15] 218 nM and 138 nM and 1.55 µM | Potency [16] 9.75 µM and 15.5 µM and 8.71 µM | Potency [4] 24.5 µM and 27.6 µM and 12.3 µM | Potency [5] 2.75 µM and 1.1 µM and 6.16 µM | Potency [6] 17.3 µM and 30.9 µM and 17.4 µM | Potency [17] 173 nM and 138 nM and 1.1 µM | Potency [7] 21.8 µM and 21.9 µM and 9.77 µM | Potency [8] 15.5 µM and 21.9 µM and 17.4 µM | Potency [9] 9.75 µM and 19.5 µM and 8.71 µM | Potency [10] 9.75 µM and 19.5 µM and 15.5 µM | Potency [11] 13.8 µM and 19.5 µM | Potency [13] 17.3 µM and 27.6 µM and 11 µM
inactive: Potency [3] | Potency [12]

NC(=O)CN1CCCC1=O
inactive: Potency [1] | Potency [18] | activity change, positive = activation ([19]; at 42.5 µM (top of the series)) 2.36% | activity change, positive = activation ([19]; at 92.4 µM (top of the series)) 6.19% | Potency [2] | Potency [3] | Potency [16] | Potency [4] | Potency [5] | Potency [6] | Potency [7] | Potency [8] | Potency [10] | Potency [11] | Potency [12] | Potency [13]

C=CC(=O)OCC(CC)(COC(=O)C=C)COC(=O)C=C
active: Potency [18] 15.8 µM and 19.3 µM | Potency [2] 25.2 µM and 12.3 µM | Potency [15] 3.56 µM and 11 µM | Potency [4] 4.48 µM and 7.76 µM | Potency [5] 6.33 µM and 12.3 µM | Potency [6] 22.5 µM and 9.77 µM | Potency [9] 25.2 µM and 12.3 µM | Potency [10] 14.2 µM | Potency [11] 12.6 µM
inactive: activity change, positive = activation ([19]; at 92.4 µM (top of the series)) -82.1% and -76.4% | Potency [3] | Potency [7] | Potency [8] | Potency [12]

Cl
inactive: outcome [14] | Potency [1] | Potency [2] | Potency [3] | Potency [4] | Potency [5] | Potency [6] | max response [17] 0.872% and 8.14% | Potency [7] | Potency [8] | Potency [10] | Potency [11] | Potency [12] | Potency [13]

COC(=O)Nc1nc2ccccc2[nH]1
inactive: outcome [14] | Potency [1] | Potency [2] | Potency [3] | Potency [4] | Potency [5] | Potency [6] | Potency [7] | Potency [8] | Potency [9] | Potency [10] | Potency [12]
active: Potency [11] 5.49 µM and 11 µM

CC(C)=CC1C(C(=O)OCN2C(=O)C3=C(CCCC3)C2=O)C1(C)C (stereo unspecified)
inactive: outcome [14] | activity change, positive = activation ([19]; at 42.5 µM (top of the series)) -16.7% | activity change, positive = activation ([19]; at 92.4 µM (top of the series)) -22.5% | Potency [2] | Potency [15] | Potency [3] | Potency [16] | Potency [4] | Potency [5] | Potency [6] | Potency [7] | Potency [8] | Potency [9] | Potency [10] | Potency [11] | Potency [12]

CNC(=O)CSP(=S)(OC)OC
inactive: outcome [14] | Potency [1] | Potency [2] | Potency [15] | Potency [3] | Potency [16] | Potency [4] | Potency [5] | Potency [6] | max response [17] -14.6% and -0.812% | Potency [7] | Potency [8] | Potency [9] | Potency [10] | Potency [11] | Potency [12] | Potency [13]

c1ccc(C2CO2)cc1 (stereo unspecified)
inactive: outcome [14] | Potency [1] | Potency [2] | Potency [15] | Potency [3] | Potency [4] | Potency [5] | Potency [6] | max response [17] -2.54% and -3.91% | Potency [7] | Potency [8] | Potency [9] | Potency [10] | Potency [11] | Potency [12] | Potency [13]
